Among all 5,500 compounds or so, about 2,000 (36%) were called active. About 18% were inconclusive and are not listed. Cut-off read from the data, not from the text of the source: active = normalized growth mostly below about 0.91 (no sharp cut-off); inconclusive = no clear call, values can overlap the other calls; inactive = mostly above about 0.92. The list shows a part of the results.
Assay: chemical genetic growth profiling, strain panel (AID 1159580);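 note: tested at 20 µM; growth read once vehicle control cultures reached saturation at 30 °C; 1 = growth at the plate median or of vehicle wells; lower values mean less growth of the strain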
Conditions: S. cerevisiae deletion strains, growth OD
[1] = locus YAL040C, strain CLN3, hits give low values
[2] = locus YDR363W, strain ESC2, hits give low values
[3] = locus YER002W, strain NOP16, hits give low values
[4] = locus YMR307W, strain GAS1, hits give low values
[5] = locus YNL153C, strain GIM3, hits give low values
[6] = locus YNL175C, strain NOP13, hits give low values
[7] = locus YNL197C, strain WHI3, hits give low values
[8] = locus YNL224C, strain SQS1, hits give low values
[9] = locus YNL322C, strain KRE1, hits give low values
[10] = locus YOR083W, strain WHI5 (second series), hits give low values
[11] = locus YPL241C, strain CIN2, hits give low values

Measured: normalized growth

CCCN(CCC)C(=O)Cc1c(-c2ccc(Cl)cc2)nc2c(Cl)cc(Cl)cn12
inactive: [1] 1 | [2] 1.01 | [3] 1.05 | [4] 1 | locus YNL128W, strain TEP1, hits give low values 1.01 | [5] 1.02 | [6] 1.03 | [7] 1.03 | [8] 1.01 | [9] 0.985 | [10] 1.08 | [11] 0.992

CC(C)c1cccc(C(C)C)c1O
inactive: locus YAL013W, strain DEP1, hits give low values 1.01 | locus YAL021C, strain ccr4, hits give low values 1 | locus YAL026C, strain drs2, hits give low values 0.993 | locus YAL030W, strain snc1, hits give low values 0.985 | [1] 0.998 | locus YBL061C, strain skt5, hits give low values 0.983 | locus YBR009C, strain hhf1, hits give low values 0.966 | locus YBR023C, strain chs3, hits give low values 0.977 | locus YBR171W, strain sec66, hits give low values 0.987 | locus YBR231C, strain swc5, hits give low values 0.997 | locus YBR279W, strain paf1, hits give low values 0.992 | locus YCL011C, strain gbp2, hits give low values 0.991 | locus YCL016C, strain dcc1, hits give low values 0.976 | locus YCL061C, strain MRC1 (second series), hits give low values 0.988 | locus YCL061C, strain MRC1, hits give low values 0.991 | locus YCL069W, strain vba3, hits give low values 0.992 | locus YCR088W, strain abp1, hits give low values 0.996 | locus YDL005C, strain med2, hits give low values 0.984 | locus YDL040C, strain nat1, hits give low values 0.976 | locus YDR001C, strain nth1, hits give low values 0.994 | locus YDR069C, strain doa4, hits give low values 0.981 | locus YDR137W, strain rgp1, hits give low values 0.966 | locus YDR150W, strain NUM1, hits give low values 0.993 | locus YDR159W, strain sac3, hits give low values 0.982 | locus YDR195W, strain ref2 0.951 | locus YDR297W, strain sur2, hits give low values 0.988 | locus YDR334W, strain swr1, hits give low values 0.988 | locus YDR335W, strain msn5, hits give low values 0.993 | [2] 0.973 | locus YDR392W, strain spt3, hits give low values 0.869 | locus YEL003W, strain gim4, hits give low values 0.99 | locus YEL037C, strain rad23, hits give low values 0.986 | locus YEL061C, strain CIN8 (second series), hits give low values 0.986 | [3] 0.986 | locus YER015W, strain faa2, hits give low values 0.983 | locus YER016W, strain bim1, hits give low values 0.979 | locus YER111C, strain swi4, hits give low values 0.973 | locus YER155C, strain BEM2 (second series), hits give low values 0.996 | locus YFR010W, strain ubp6, hits give low values 0.978 | locus YGL167C, strain pmr1, hits give low values 0.972 | locus YGL173C, strain kem1, hits give low values 0.98 | locus YGL227W, strain vid30, hits give low values 0.988 | locus YGL240W, strain doc1, hits give low values 0.983 | locus YGL253W, strain hxk2, hits give low values 0.997 | locus YGR078C, strain PAC10, hits give low values 1 | locus YHR013C, strain ard1, hits give low values 1.03 | locus YHR027C, strain rpn1, hits give low values 0.99 | locus YHR030C, strain SLT2, hits give low values 0.94 | locus YHR079C, strain IRE1, hits give low values 0.954 | locus YHR142W, strain chs7, hits give low values 1.01 | locus YJL092W, strain hpr5, hits give low values 0.992 | locus YJL095W, strain BCK1 (second series), hits give low values 0.993 | locus YJL095W, strain BCK1, hits give low values 0.992 | locus YJL115W, strain asf1, hits give low values 0.983 | locus YJL129C, strain trk1, hits give low values 0.992 | locus YJL154C, strain vps35, hits give low values 0.99 | locus YJL164C, strain tpk1, hits give low values 0.979 | locus YJL166W, strain qcr8, hits give low values 0.986 | locus YJL187C, strain SWE1, hits give low values 0.994 | locus YJR066W, strain TOR1, hits give low values 0.935 | locus YJR075W, strain HOC1, hits give low values 1 | locus YKL160W, strain elf1, hits give low values 1 | locus YKR026C, strain gcn3, hits give low values 0.953 | locus YKR091W, strain srl3, hits give low values 0.984 | locus YLL001W, strain dnm1, hits give low values 0.988 | locus YLL026W, hits give low values 0.988 | locus YLL041C, strain sdh2, hits give low values 0.996 | locus YLR027C, strain aat2, hits give low values 0.993 | locus YLR113W, strain HOG1, hits give low values 0.996 | locus YLR221C, strain rsa3, hits give low values 1.01 | locus YLR258W, strain gsy2, hits give low values 0.991 | locus YLR262C, strain YPT6 (second series), hits give low values 0.97 | locus YLR320W, strain mms22, hits give low values 0.935 | locus YLR342W, strain FKS1, hits give low values 0.986 | locus YLR357W, strain rsc2, hits give low values 0.939 | locus YLR370C, strain arc18, hits give low values 0.996 | locus YLR384C, strain iki3, hits give low values 0.971 | locus YML120C, strain ndi1, hits give low values 0.98 | locus YMR058W, strain fet3, hits give low values 0.996 | locus YMR125W, strain sto1, hits give low values 0.988 | locus YMR129W, hits give low values 1 | locus YMR205C, strain PFK2, hits give low values 0.941 | locus YMR231W, strain pep5, hits give low values 0.992 | locus YMR263W, strain SAP30, hits give low values 1 | [4] 1 | locus YNL071W, strain lat1, hits give low values 0.996 | [5] 1.01 | [6] 1.03 | locus YNL183C, strain NPR1, hits give low values 0.942 | [7] 1 | locus YNL209W, strain ssb2, hits give low values 0.992 | [8] 1.02 | locus YNL248C, strain rpa49, hits give low values 1.01 | locus YNL322C, strain KRE1 (second series), hits give low values 0.981 | [9] 1.01 | locus YNR049C, strain mso1, hits give low values 0.983 | locus YOR001W, strain rrp6, hits give low values 0.997 | locus YOR070C, strain gyp1, hits give low values 0.99 | locus YOR080W, strain dia2, hits give low values 0.984 | [10] 1.02 | locus YOR083W, strain WHI5, hits give low values 1.01 | locus YOR106W, strain vam3, hits give low values 0.991 | locus YOR231W, strain MKK1, hits give low values 0.914 | locus YOR265W, strain rbl2, hits give low values 0.991 | locus YOR270C, strain vph1, hits give low values 0.993 | locus YOR290C, strain snf2, hits give low values 0.918 | locus YPL051W, strain arl3, hits give low values 1 | locus YPL055C, strain LGE1, hits give low values 0.999 | locus YPL078C, strain atp4, hits give low values 0.994 | locus YPL106C, strain sse1, hits give low values 0.951 | locus YPL240C, strain hsp82, hits give low values 1.01 | [11] 1.01 | locus YPL256C, strain CLN2, hits give low values 0.929
